About 3,300 (0.97%) of roughly 340,000 compounds were called active. Another 9% or so got no clear call; they are omitted. Calls come from the whole dose curve; as a rule, active = well fitted inhibition curve with a large enough effect; inconclusive = small, poorly fitted or top-dose-only effect, or effect the other way; inactive = flat fitted curve, though single readings scatter. This is one part of the list.
Assay: qHTS Assay for Modulators of miRNAs and/or Inhibitors of miR-21; note: nearly all actives have a fitted effect of over 55% in size
Conditions: HeLa miR-21-FLuc reporter, luciferase luminescence, 48 h; actives lower the signal
How it was run: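 Luminescence from a firefly luciferase reporter carrying a miR-21 binding site downstream, stably expressed under a CMV promoter in HeLa cells that make miR-21 endogenously, reports miRNA modulation after 48 h compound exposure up to approximately 40uM final.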
Potency is the fitted concentration of half-maximal effect.

Row | SMILES | Potency
1 | O=C(NCC1CCCO1)C(=O)c1c[nH]c2ccccc12 (configuration not stated) | 18500 nM (active)
2 | O=C(O)c1ccc(N=NNc2cccc([N+](=O)[O-])c2)cc1 | 5850 nM (active)
3 | C/C(=N\NC(=O)COc1ccccc1[N+](=O)[O-])c1cccs1 | 5210 nM (active)
4 | CCOC(=O)/C(N=Nc1ccc2c(c1)OCO2)=C(\C)O | 4650 nM (active)
5 | COc1ccc(Nc2cc(Nc3cccc(OC)c3)ncn2)cc1 | 14700 nM (active)
6 | Nc1c(-c2ccc(Cl)cc2)cnc2c(-c3ccc(F)cc3)cnn12 | 585 nM (active)
7 | COc1ccc(-c2nc(-c3ccncc3)no2)cc1 | 464 nM (active)
8 | Nc1c(-c2cccc(Cl)c2)cnc2c(-c3ccccc3)cnn12 | 1650 nM (active)
9 | Cc1ccn(-c2cccc(-n3ccc(C)n3)n2)n1 | 2610 nM (active)
10 | COc1cccc(Nc2ncnc3ccccc23)c1 | 2330 nM (active)
11 | Nc1c(-c2ccccc2)cnc2c(-c3ccccc3)cnn12 | 92.7 nM (active)
12 | Nc1c(-c2ccc(Cl)cc2)cnc2c(-c3ccccc3)cnn12 | 414 nM (active)
13 | O=C(NC1CCCCC1)C(=O)c1c[nH]c2ccccc12 | 4140 nM (active)
14 | CC(=O)/C(N=Nc1ccc2c(c1)OCO2)=C(\C)O | 6560 nM (active)
15 | C/C(=N\NC(=O)COc1ccccc1)c1cccs1 | 14700 nM (active)
16 | Nc1c(-c2ccc(Cl)cc2)nnn1-c1ccccc1 | 2330 nM (active)

Row | SMILES | Potency
17 | O=c1c2cn[nH]c2[nH]c(=S)n1-c1ccccc1F | 927 nM (active)
18 | Nc1c(-c2cccs2)cnc2c(-c3ccc(F)cc3)cnn12 | 329 nM (active)
19 | c1ccc(-c2cc3nccc(-c4ccccn4)n3n2)cc1 | 3690 nM (active)
20 | O=C(Nc1ccccc1)c1cc2n(n1)C(C(F)(F)F)CC(C1CC1)N2 (configuration not stated) | 6560 nM (active)
21 | COc1ccc(-c2cnc3c(-c4ccc(F)cc4)cnn3c2N)cc1 | 521 nM (active)
22 | COc1ccc(-c2nc(-c3ccc(Br)cc3)no2)c(OC)c1 | 585 nM (active)
23 | COc1ccc(Nc2ncnc3sc(C)cc23)cc1 | 11700 nM (active)
24 | CC(=O)Nc1cccc(NC(=O)c2ccc(COc3ccccc3)cc2)c1 | 1470 nM (active)
25 | CCOC(=O)C(=O)N(Nc1ccc(C)cc1)c1ccc(C)cc1 | 9270 nM (active)
26 | Cc1ccc(-c2nc(-c3ccncc3)no2)cc1C | 585 nM (active)
27 | CSc1ccccc1-c1nc(-c2ccncc2)no1 | 1850 nM (active)
28 | COc1cccc(Nc2ncnc3sccc23)c1 | 7360 nM (active)
29 | Nc1c(-c2ccc(Cl)cc2)cnn1-c1ccccc1 | 1650 nM (active)
30 | O=C(Nc1ccccc1F)c1ccc(OCc2ccccc2)cc1 | 5210 nM (active)
31 | COc1cccc(Nc2ncnc3sc(C)cc23)c1 | 6560 nM (active)
32 | Nc1c(-c2ccccc2)cnc2cc(-c3ccccc3)nn12 | 414 nM (active)
